According to PubChem BioAssay AID1159580 (chemical genetic matrix, 2015):
Out of some 5,500 compounds screened, about 2,000 (36%) were called active. Another 18% or so got no clear call; they are omitted. Rule as the data show it: active = normalized growth mostly below about 0.91 (no sharp cut-off); inconclusive = no clear call, values can overlap the other calls; inactive = mostly above about 0.92. The list shows a part of the results.

Assay: chemical genetic growth profiling, strain panel (AID 1159580);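 also: tested at 20 µM; growth read once vehicle control cultures reached saturation at 30 °C; 1 = growth at the plate median or of vehicle wells; lower values mean less growth of the strain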
Conditions: growth OD

Measured: normalized growth

COc1ccc2c(c1)c(CC(=O)OCC(=O)O)c(C)n2C(=O)c1ccc(Cl)cc1
inactive: S. cerevisiae deletion strains, locus YJR075W, strain HOC1, stronger effect = lower value 1.03 | S. cerevisiae deletion strains, locus YKL009W, strain mrt4, stronger effect = lower value 0.951 | S. cerevisiae deletion strains, locus YKL068W, stronger effect = lower value 1.01 | S. cerevisiae deletion strains, locus YKL085W, strain MDH1 (second series), stronger effect = lower value 0.984 | S. cerevisiae deletion strains, locus YKL085W, strain MDH1, stronger effect = lower value 0.984 | S. cerevisiae deletion strains, locus YKL160W, strain elf1, stronger effect = lower value 0.99 | S. cerevisiae deletion strains, locus YKL190W, strain CNB1, stronger effect = lower value 1.01 | S. cerevisiae deletion strains, locus YKR001C, strain vps1, stronger effect = lower value 1.02 | S. cerevisiae deletion strains, locus YKR026C, strain gcn3, stronger effect = lower value 0.991 | S. cerevisiae deletion strains, locus YKR091W, strain srl3, stronger effect = lower value 1 | S. cerevisiae deletion strains, locus YLL001W, strain dnm1, stronger effect = lower value 0.958 | S. cerevisiae deletion strains, locus YLL026W, stronger effect = lower value 0.997 | S. cerevisiae deletion strains, locus YLL041C, strain sdh2, stronger effect = lower value 0.995 | S. cerevisiae deletion strains, locus YLR027C, strain aat2, stronger effect = lower value 0.971 | S. cerevisiae deletion strains, locus YLR039C, strain RIC1, stronger effect = lower value 1.03 | S. cerevisiae deletion strains, locus YLR058C, strain SHM2, stronger effect = lower value 1.02 | S. cerevisiae deletion strains, locus YLR102C, strain apc9, stronger effect = lower value 1.01 | S. cerevisiae deletion strains, locus YLR113W, strain HOG1, stronger effect = lower value 0.991 | S. cerevisiae deletion strains, locus YLR221C, strain rsa3, stronger effect = lower value 0.998 | S. cerevisiae deletion strains, locus YLR258W, strain gsy2, stronger effect = lower value 1 | S. cerevisiae deletion strains, locus YLR262C, strain YPT6 (second series), stronger effect = lower value 0.99 | S. cerevisiae deletion strains, locus YLR262C, strain YPT6, stronger effect = lower value 1.03 | S. cerevisiae deletion strains, locus YLR268W, strain sec22, stronger effect = lower value 1.06 | S. cerevisiae deletion strains, locus YLR320W, strain mms22, stronger effect = lower value 1.01 | S. cerevisiae deletion strains, locus YLR330W, strain CHS5, stronger effect = lower value 1.01 | S. cerevisiae deletion strains, locus YLR342W, strain FKS1 (second series), stronger effect = lower value 1.02 | S. cerevisiae deletion strains, locus YLR342W, strain FKS1, stronger effect = lower value 0.971 | S. cerevisiae deletion strains, locus YLR357W, strain rsc2, stronger effect = lower value 0.946 | S. cerevisiae deletion strains, locus YLR370C, strain arc18, stronger effect = lower value 0.983 | S. cerevisiae deletion strains, locus YLR371W, strain rom2, stronger effect = lower value 1.02 | S. cerevisiae deletion strains, locus YLR384C, strain iki3, stronger effect = lower value 0.982 | S. cerevisiae deletion strains, locus YLR418C, strain cdc73, stronger effect = lower value 1.03 | S. cerevisiae deletion strains, locus YML016C, strain PPZ1, stronger effect = lower value 1 | S. cerevisiae deletion strains, locus YML032C, strain rad52, stronger effect = lower value 1.02 | S. cerevisiae deletion strains, locus YML120C, strain ndi1, stronger effect = lower value 0.982 | S. cerevisiae deletion strains, locus YML124C, strain tub3, stronger effect = lower value 1.02 | S. cerevisiae deletion strains, locus YMR058W, strain fet3, stronger effect = lower value 0.995 | S. cerevisiae deletion strains, locus YMR078C, strain ctf18, stronger effect = lower value 1.01 | S. cerevisiae deletion strains, locus YMR125W, strain sto1, stronger effect = lower value 1 | S. cerevisiae deletion strains, locus YMR129W, stronger effect = lower value 1.01 | S. cerevisiae deletion strains, locus YMR205C, strain PFK2, stronger effect = lower value 0.976 | S. cerevisiae deletion strains, locus YMR223W, strain ubp8, stronger effect = lower value 1.02 | S. cerevisiae deletion strains, locus YMR231W, strain pep5, stronger effect = lower value 0.991 | S. cerevisiae deletion strains, locus YMR263W, strain SAP30, stronger effect = lower value 1.02 | S. cerevisiae deletion strains, locus YMR307W, strain GAS1, stronger effect = lower value 1.04 | S. cerevisiae deletion strains, locus YNL067W, strain RPL9B, stronger effect = lower value 1.03 | S. cerevisiae deletion strains, locus YNL071W, strain lat1, stronger effect = lower value 1.01 | S. cerevisiae deletion strains, locus YNL128W, strain TEP1, stronger effect = lower value 1.02 | S. cerevisiae deletion strains, locus YNL153C, strain GIM3, stronger effect = lower value 1.02 | S. cerevisiae deletion strains, locus YNL183C, strain NPR1, stronger effect = lower value 0.868 | S. cerevisiae deletion strains, locus YNL209W, strain ssb2, stronger effect = lower value 1.01 | S. cerevisiae deletion strains, locus YNL233W, strain BNI4, stronger effect = lower value 1.02 | S. cerevisiae deletion strains, locus YNL248C, strain rpa49, stronger effect = lower value 1.03 | S. cerevisiae deletion strains, locus YNL250W, strain rad50, stronger effect = lower value 1.02 | S. cerevisiae deletion strains, locus YNL271C, strain bni1, stronger effect = lower value 1.02 | S. cerevisiae deletion strains, locus YNL298W, strain CLA4, stronger effect = lower value 0.998 | S. cerevisiae deletion strains, locus YNL307C, strain MCK1, stronger effect = lower value 1.02 | S. cerevisiae deletion strains, locus YNL322C, strain KRE1 (second series), stronger effect = lower value 1.01 | S. cerevisiae deletion strains, locus YNL322C, strain KRE1, stronger effect = lower value 1.01 | S. cerevisiae deletion strains, locus YNR049C, strain mso1, stronger effect = lower value 0.995 | S. cerevisiae deletion strains, locus YNR052C, strain pop2, stronger effect = lower value 1 | S. cerevisiae deletion strains, locus YOL006C, strain TOP1, stronger effect = lower value 1.11 | S. cerevisiae deletion strains, locus YOL012C, strain htz1 0.843 | S. cerevisiae deletion strains, locus YOL147C, strain pex11, stronger effect = lower value 1.02 | S. cerevisiae deletion strains, locus YOR001W, strain rrp6, stronger effect = lower value 0.969 | S. cerevisiae deletion strains, locus YOR061W, strain CKA2, stronger effect = lower value 1.01 | S. cerevisiae deletion strains, locus YOR069W, strain VPS5, stronger effect = lower value 1.01 | S. cerevisiae deletion strains, locus YOR070C, strain gyp1, stronger effect = lower value 1.01 | S. cerevisiae deletion strains, locus YOR080W, strain dia2, stronger effect = lower value 0.976 | S. cerevisiae deletion strains, locus YOR083W, strain WHI5, stronger effect = lower value 0.951 | S. cerevisiae deletion strains, locus YOR106W, strain vam3, stronger effect = lower value 0.975 | S. cerevisiae deletion strains, locus YOR136W, strain idh2, stronger effect = lower value 1.02 | S. cerevisiae deletion strains, locus YOR144C, strain elg1, stronger effect = lower value 1.02 | S. cerevisiae deletion strains, locus YOR184W, strain ser1, stronger effect = lower value 1.02 | S. cerevisiae deletion strains, locus YOR231W, strain MKK1, stronger effect = lower value 0.97 | S. cerevisiae deletion strains, locus YOR265W, strain rbl2, stronger effect = lower value 1 | S. cerevisiae deletion strains, locus YOR270C, strain vph1, stronger effect = lower value 1 | S. cerevisiae deletion strains, locus YOR290C, strain snf2, stronger effect = lower value 1.02 | S. cerevisiae deletion strains, locus YOR316C, strain cot1, stronger effect = lower value 1.02 | S. cerevisiae deletion strains, locus YPL051W, strain arl3, stronger effect = lower value 0.998 | S. cerevisiae deletion strains, locus YPL055C, strain LGE1, stronger effect = lower value 1.02 | S. cerevisiae deletion strains, locus YPL078C, strain atp4, stronger effect = lower value 0.986 | S. cerevisiae deletion strains, locus YPL106C, strain sse1, stronger effect = lower value 1.02 | S. cerevisiae deletion strains, locus YPL240C, strain hsp82, stronger effect = lower value 0.982 | S. cerevisiae deletion strains, locus YPL241C, strain CIN2, stronger effect = lower value 1 | S. cerevisiae deletion strains, locus YPL256C, strain CLN2, stronger effect = lower value 0.963 | S. cerevisiae deletion strains, locus YPR119W, strain clb2, stronger effect = lower value 1.01 | S. cerevisiae deletion strains, locus YPR141C, strain kar3, stronger effect = lower value 1.02 | S. cerevisiae deletion strains, locus YPR163C, strain tif3, stronger effect = lower value 1.02 | S. cerevisiae deletion strains, locus YPR167C, strain met16, stronger effect = lower value 1.01 | S. cerevisiae deletion strains, strain wtn01, stronger effect = lower value 1.02 | S. cerevisiae strains, strain wild type, stronger effect = lower value 1.01
